# Results: ChEMBL document CHEMBL2218924, “A broad activity screen in support of a chemogenomic map for kinase signalling research and drug discovery” (Biochem J, 2013)
# Columns and labels:
# [1] = target: Death-associated protein kinase 1 (Homo sapiens) (UniProt P53355); settings: at 1 µM
# [2] = target: Calcium/calmodulin-dependent protein kinase type 1 (Homo sapiens) (UniProt Q14012); settings: at 10 µM
# [3] = target: Calcium/calmodulin-dependent protein kinase type II subunit beta (Homo sapiens) (UniProt Q13554); settings: at 1 µM
# [4] = target: Calcium/calmodulin-dependent protein kinase type II subunit beta (Homo sapiens) (UniProt Q13554); settings: at 10 µM
# [5] = target: Calcium/calmodulin-dependent protein kinase type II subunit gamma (Homo sapiens) (UniProt Q13555); settings: at 10 µM
# [6] = target: Calcium/calmodulin-dependent protein kinase type II subunit delta (Homo sapiens) (UniProt Q13557); settings: at 10 µM
# [7] = target: T1, Calcium/calmodulin-dependent protein kinase type IV (Homo sapiens) (UniProt Q16566); settings: at 10 µM
# T1 sequence (whole entry): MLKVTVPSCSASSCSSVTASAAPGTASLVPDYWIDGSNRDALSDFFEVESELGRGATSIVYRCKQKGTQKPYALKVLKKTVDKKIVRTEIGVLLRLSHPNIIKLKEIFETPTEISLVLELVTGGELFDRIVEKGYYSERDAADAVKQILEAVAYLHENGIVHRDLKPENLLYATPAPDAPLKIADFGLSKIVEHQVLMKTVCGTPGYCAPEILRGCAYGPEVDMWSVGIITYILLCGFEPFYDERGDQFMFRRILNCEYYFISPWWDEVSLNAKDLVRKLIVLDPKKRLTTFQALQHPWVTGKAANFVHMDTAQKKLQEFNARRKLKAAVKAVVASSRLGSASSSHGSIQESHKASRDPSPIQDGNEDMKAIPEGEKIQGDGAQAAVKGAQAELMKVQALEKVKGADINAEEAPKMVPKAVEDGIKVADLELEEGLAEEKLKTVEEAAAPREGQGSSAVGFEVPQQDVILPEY
# [8] = target: Death-associated protein kinase 1 (Homo sapiens) (UniProt P53355); settings: at 10 µM
# [9] = target: Death-associated protein kinase 2 (Homo sapiens) (UniProt Q9UIK4); settings: at 1 µM
# [10] = target: Death-associated protein kinase 2 (Homo sapiens) (UniProt Q9UIK4); settings: at 10 µM
# [11] = target: T2, Serine/threonine-protein kinase DCLK2 (Homo sapiens) (UniProt Q8N568); settings: at 1 µM
# T2 sequence (whole entry): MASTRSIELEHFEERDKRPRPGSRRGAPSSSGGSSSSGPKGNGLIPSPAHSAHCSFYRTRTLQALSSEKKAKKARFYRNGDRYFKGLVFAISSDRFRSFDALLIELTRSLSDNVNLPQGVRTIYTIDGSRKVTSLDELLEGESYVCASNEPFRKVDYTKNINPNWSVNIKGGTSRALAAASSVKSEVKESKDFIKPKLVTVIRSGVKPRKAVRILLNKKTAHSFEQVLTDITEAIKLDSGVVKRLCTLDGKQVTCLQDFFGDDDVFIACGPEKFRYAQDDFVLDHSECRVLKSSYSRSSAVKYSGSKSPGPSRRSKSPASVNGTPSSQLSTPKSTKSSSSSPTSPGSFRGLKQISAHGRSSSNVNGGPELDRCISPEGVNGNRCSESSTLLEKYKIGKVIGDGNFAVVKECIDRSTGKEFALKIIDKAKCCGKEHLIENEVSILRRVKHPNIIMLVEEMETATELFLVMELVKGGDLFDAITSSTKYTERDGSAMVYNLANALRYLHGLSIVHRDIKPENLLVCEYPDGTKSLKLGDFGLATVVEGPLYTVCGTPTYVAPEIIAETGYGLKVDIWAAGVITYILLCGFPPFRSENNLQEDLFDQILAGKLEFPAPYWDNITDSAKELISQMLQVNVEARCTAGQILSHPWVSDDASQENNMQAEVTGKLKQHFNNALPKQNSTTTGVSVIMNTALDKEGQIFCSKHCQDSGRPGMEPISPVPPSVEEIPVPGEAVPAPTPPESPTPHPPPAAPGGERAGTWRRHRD
# [12] = target: T2, Serine/threonine-protein kinase DCLK2 (Homo sapiens); settings: at 10 µM
# [13] = target: T3, Myotonin-protein kinase (Homo sapiens) (UniProt Q09013); settings: at 1 µM
# T3 sequence (whole entry): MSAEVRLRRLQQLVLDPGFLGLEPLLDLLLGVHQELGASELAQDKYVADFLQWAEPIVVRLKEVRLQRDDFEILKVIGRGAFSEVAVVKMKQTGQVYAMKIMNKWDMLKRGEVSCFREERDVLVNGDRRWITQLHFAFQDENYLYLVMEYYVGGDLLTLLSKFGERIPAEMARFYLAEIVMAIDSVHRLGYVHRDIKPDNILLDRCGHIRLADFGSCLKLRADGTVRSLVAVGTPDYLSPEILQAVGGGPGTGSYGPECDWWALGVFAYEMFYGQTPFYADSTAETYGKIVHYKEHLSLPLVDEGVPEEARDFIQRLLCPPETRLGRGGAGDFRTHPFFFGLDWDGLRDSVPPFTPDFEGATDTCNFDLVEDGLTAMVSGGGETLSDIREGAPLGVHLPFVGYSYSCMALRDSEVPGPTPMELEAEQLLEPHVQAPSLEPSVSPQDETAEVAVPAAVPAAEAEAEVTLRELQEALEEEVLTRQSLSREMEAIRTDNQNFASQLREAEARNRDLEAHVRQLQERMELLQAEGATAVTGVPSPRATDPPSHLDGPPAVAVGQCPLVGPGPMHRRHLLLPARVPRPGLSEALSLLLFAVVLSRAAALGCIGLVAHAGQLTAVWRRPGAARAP
# [14] = target: T3, Myotonin-protein kinase (Homo sapiens); settings: at 10 µM
# [15] = target: Calcium/calmodulin-dependent protein kinase type 1 (Homo sapiens) (UniProt Q14012); settings: at 1 µM
# [16] = target: Calcium/calmodulin-dependent protein kinase type II subunit gamma (Homo sapiens) (UniProt Q13555); settings: at 1 µM
# [17] = target: Calcium/calmodulin-dependent protein kinase type II subunit delta (Homo sapiens) (UniProt Q13557); settings: at 1 µM
# [18] = target: T1, Calcium/calmodulin-dependent protein kinase type IV (Homo sapiens); settings: at 1 µM
# [19] = target: T4, Discoidin domain-containing receptor 2 (Homo sapiens) (UniProt Q16832); settings: at 1 µM
# T4 sequence (whole entry): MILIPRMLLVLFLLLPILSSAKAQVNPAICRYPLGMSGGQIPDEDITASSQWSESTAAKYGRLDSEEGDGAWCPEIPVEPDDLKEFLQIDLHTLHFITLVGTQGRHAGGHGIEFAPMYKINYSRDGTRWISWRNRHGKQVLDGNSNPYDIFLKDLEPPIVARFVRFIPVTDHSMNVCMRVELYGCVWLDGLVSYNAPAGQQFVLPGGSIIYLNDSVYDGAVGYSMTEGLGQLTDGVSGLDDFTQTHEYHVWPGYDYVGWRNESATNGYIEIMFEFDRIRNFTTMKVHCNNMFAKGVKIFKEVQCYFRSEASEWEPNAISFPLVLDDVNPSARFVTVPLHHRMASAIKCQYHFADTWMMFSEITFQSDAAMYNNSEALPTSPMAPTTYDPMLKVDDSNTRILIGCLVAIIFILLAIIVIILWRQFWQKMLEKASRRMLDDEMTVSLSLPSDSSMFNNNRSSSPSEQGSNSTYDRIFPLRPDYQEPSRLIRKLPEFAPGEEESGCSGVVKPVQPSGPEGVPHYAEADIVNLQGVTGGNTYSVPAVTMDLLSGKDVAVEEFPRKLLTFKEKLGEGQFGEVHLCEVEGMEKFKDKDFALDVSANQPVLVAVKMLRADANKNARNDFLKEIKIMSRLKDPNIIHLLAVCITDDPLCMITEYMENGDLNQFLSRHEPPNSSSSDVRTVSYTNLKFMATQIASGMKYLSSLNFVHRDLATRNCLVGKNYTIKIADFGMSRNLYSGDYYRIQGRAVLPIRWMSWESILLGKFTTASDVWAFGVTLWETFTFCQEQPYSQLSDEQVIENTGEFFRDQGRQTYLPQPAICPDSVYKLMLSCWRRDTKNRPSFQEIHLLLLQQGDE
# [20] = target: T4, Discoidin domain-containing receptor 2 (Homo sapiens); settings: at 10 µM
# Chain of Calcium/calmodulin-dependent protein kinase type II subunit gamma (Homo sapiens) (Q13555 whole entry): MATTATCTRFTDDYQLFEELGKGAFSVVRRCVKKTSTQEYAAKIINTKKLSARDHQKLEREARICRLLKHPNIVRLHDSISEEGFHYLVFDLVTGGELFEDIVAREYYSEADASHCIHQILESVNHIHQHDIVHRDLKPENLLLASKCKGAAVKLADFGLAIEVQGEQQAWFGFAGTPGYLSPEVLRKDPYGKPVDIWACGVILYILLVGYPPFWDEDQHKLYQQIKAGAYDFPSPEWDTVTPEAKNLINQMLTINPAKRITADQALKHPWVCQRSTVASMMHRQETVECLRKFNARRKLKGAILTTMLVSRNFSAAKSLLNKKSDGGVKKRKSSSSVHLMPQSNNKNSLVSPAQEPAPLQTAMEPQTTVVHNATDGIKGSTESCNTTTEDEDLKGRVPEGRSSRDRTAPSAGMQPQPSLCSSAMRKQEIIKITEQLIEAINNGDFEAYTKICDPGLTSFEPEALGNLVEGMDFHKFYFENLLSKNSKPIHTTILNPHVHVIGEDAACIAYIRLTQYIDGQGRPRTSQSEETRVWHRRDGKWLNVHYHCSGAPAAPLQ
# Chain of Death-associated protein kinase 2 (Homo sapiens) (Q9UIK4 whole entry, looked up): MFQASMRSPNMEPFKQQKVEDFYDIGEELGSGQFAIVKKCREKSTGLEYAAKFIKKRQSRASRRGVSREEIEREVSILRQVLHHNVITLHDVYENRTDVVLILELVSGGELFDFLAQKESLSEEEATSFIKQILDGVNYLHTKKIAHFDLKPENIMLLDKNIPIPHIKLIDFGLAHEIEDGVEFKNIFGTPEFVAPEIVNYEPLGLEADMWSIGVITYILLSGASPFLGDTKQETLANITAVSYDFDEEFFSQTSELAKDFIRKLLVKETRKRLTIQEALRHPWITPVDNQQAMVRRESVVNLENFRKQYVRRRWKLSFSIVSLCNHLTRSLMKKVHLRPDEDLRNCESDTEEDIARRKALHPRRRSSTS
# Chain of Calcium/calmodulin-dependent protein kinase type II subunit beta (Homo sapiens) (Q13554 whole entry): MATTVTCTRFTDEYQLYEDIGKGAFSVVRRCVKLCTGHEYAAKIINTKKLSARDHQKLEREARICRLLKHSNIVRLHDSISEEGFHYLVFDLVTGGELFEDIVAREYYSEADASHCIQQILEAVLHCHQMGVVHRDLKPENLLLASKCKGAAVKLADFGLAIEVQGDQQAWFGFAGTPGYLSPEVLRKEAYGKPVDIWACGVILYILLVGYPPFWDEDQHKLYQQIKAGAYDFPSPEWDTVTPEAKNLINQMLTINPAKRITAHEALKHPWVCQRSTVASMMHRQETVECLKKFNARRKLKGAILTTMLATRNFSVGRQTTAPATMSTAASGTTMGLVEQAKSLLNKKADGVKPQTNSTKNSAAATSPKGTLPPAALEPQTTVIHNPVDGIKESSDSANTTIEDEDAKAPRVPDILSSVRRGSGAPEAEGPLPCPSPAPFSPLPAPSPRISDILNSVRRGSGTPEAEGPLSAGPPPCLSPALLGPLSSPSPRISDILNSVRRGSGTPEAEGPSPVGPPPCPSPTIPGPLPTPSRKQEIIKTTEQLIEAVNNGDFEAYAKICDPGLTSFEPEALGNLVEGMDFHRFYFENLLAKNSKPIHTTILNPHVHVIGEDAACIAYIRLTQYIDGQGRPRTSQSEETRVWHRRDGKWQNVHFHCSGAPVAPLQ
# Chain of Calcium/calmodulin-dependent protein kinase type 1 (Homo sapiens) (Q14012 whole entry, looked up): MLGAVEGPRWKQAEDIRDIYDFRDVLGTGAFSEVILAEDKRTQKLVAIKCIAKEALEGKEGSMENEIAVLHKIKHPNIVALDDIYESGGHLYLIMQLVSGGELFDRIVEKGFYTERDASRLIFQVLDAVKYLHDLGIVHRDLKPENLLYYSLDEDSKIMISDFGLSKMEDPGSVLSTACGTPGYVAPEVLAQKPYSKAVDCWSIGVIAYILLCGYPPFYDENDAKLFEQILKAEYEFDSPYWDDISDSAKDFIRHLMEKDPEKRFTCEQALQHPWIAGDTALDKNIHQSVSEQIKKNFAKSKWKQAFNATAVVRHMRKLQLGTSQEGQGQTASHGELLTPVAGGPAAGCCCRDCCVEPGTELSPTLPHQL
# Chain of Calcium/calmodulin-dependent protein kinase type II subunit delta (Homo sapiens) (Q13557 whole entry): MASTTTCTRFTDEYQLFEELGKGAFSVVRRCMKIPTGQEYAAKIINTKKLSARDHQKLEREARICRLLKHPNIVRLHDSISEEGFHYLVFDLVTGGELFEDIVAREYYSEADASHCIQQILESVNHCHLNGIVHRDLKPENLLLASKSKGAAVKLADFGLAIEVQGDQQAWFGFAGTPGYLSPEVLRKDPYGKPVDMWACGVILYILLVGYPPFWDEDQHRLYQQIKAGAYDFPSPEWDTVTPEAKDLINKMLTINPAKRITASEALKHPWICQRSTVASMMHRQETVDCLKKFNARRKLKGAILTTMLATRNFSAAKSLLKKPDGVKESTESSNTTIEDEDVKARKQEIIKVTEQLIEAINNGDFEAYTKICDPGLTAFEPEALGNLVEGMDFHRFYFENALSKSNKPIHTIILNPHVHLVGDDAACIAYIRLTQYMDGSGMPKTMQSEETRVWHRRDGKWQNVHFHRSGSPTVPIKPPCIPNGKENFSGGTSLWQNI
# Chain of Death-associated protein kinase 1 (Homo sapiens) (P53355 whole entry, looked up): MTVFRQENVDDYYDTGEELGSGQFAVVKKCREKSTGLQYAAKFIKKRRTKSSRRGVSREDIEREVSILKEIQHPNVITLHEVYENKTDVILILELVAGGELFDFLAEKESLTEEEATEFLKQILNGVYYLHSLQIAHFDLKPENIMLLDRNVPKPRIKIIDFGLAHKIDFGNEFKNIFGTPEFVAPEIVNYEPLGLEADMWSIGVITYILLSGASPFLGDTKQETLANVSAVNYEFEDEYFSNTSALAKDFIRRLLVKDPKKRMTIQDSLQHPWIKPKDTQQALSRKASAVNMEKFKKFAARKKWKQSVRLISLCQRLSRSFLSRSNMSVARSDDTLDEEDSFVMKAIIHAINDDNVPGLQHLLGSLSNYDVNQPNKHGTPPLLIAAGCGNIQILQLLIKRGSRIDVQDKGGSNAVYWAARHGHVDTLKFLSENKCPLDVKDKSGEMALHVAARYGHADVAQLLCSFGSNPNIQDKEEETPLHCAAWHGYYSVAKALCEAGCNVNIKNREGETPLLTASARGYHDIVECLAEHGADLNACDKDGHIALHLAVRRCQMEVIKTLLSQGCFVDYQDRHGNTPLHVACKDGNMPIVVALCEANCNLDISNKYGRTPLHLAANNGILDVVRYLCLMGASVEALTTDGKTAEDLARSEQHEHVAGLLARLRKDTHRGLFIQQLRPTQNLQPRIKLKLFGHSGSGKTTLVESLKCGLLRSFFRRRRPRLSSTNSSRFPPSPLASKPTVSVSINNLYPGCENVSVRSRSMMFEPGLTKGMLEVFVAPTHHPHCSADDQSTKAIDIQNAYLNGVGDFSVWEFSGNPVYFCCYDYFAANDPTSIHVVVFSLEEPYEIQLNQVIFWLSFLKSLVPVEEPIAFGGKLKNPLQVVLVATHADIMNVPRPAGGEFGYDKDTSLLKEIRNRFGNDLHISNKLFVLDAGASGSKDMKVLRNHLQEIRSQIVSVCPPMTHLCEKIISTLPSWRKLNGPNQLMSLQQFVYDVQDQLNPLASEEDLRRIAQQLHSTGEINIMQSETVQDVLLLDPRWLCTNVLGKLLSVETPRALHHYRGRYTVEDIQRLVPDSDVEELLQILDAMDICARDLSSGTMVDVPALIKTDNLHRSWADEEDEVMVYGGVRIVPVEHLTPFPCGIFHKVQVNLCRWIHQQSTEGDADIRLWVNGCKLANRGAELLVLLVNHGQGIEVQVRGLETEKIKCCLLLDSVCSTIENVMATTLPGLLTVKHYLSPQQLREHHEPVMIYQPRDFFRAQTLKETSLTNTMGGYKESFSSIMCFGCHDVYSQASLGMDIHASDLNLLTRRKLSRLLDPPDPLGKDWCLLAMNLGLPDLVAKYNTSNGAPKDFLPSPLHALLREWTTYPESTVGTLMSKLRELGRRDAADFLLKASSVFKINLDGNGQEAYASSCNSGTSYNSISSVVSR
SMILES,residual activity [1],residual activity [2],residual activity [3],residual activity [4],residual activity [5],residual activity [6],residual activity [7],residual activity [8],residual activity [9],residual activity [10],residual activity [11],residual activity [12],residual activity [13],residual activity [14],residual activity [15],residual activity [16],residual activity [17],residual activity [18],residual activity [19],residual activity [20]
O=C(O)c1ccc2c3c1cccc3c(=O)n1c3ccccc3nc21,79%,,,,,,,,,,,,,,,,,,,
Nc1ccc2ncnc(NCCc3ccc(Oc4ccccc4)cc3)c2c1,94%,,,,,,,,,,,,,,,,,,,
COc1ccc2c(c[n+](C)c3c4cc5c(cc4ccc23)OCO5)c1OC,94%,86%,80%,55%,70%,85%,69%,71%,99%,91%,98%,90%,111%,126%,,,,,,
O=C1NC(=O)c2c1c1c3ccccc3n3c1c1c2c2ccccc2n1C1CCC3O1,49%,48%,32%,32%,1%,5%,100%,60%,54%,20%,,,,,63%,0%,-1%,90%,77%,81%
O=C1Nc2ccc3ncsc3c2/C1=C/c1c[nH]cn1,85%,22%,13%,3%,-1%,4%,24%,63%,71%,32%,55%,17%,120%,105%,72%,21%,18%,80%,113%,82%
O=c1[nH]c2ccccc2n1C1CCN(Cc2ccc(-c3nc4cc5[nH]cnc5cc4nc3-c3ccccc3)cc2)CC1,93%,-5%,94%,6%,16%,2%,49%,95%,98%,78%,87%,98%,133%,143%,103%,104%,102%,130%,109%,85%
COc1cc2ncnc(Nc3ccc(OCc4ccccc4)cc3)c2cc1OC,94%,57%,106%,95%,93%,83%,91%,100%,104%,112%,89%,112%,105%,103%,92%,109%,100%,92%,108%,93%
COc1cc(OC)c(/C=C2\C(=O)Nc3ccccc32)c(OC)c1,84%,82%,102%,76%,96%,89%,101%,81%,100%,95%,,,,,96%,105%,107%,,97%,90%
COC(=O)[C@@]1(O)C[C@H]2O[C@]1(C)n1c3ccccc3c3c4c(c5c6ccccc6n2c5c31)C(=O)NC4,48%,1%,0%,-1%,0%,1%,11%,10%,12%,-3%,75%,41%,116%,65%,6%,1%,0%,24%,56%,17%
